Shiga toxin inh: Shiga toxin inhibition; Vero cells, Shiga toxin protein synthesis inhibition reporter; 9.2% of 290,000 active; inhibition, % at 38.7 µM; in the data active = inhibition mostly above about 28%, no sharp cut-off; inactive = mostly below about 43%
RE007 growth inh: less growth of the S. pombe RE007 Vpr strain; AID 651644; Potency, µM (series often up to 92.2 µM), most hits filed as inhibitors; 0.21% of 360,000 active; S. pombe RE007 Vpr strain, BacTiter-Glo ATP luminescence, 24 h; active = well fitted falling curve with a large enough effect; inconclusive = small, poorly fitted or top-dose-only effect; inactive = no such curve, though single readings can be large or run the other way; also: nearly all actives have a fitted effect of over 50% in size
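Fission yeast strain RE007, carrying one chromosomally integrated HIV-1 vpr copy, was seeded at OD 0.01 in PMG+AL medium with 23 nL pinned compound. After 24 h at 30 °C and 99% humidity, viability was read by BacTiter-Glo luminescence.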
Giardia FBPA inh: inhibitors of Giardia lamblia fructose-1,6-bisphosphate aldolase | purified Giardia FBPA | A8B2U2 | 0.71% of 290,000 active | Potency, µM (highest dose often 59.6 µM), hits mostly inhibitors; also: nearly all actives have a fitted effect of over 55% in size
Target sequence (A8B2U2 whole entry, looked up): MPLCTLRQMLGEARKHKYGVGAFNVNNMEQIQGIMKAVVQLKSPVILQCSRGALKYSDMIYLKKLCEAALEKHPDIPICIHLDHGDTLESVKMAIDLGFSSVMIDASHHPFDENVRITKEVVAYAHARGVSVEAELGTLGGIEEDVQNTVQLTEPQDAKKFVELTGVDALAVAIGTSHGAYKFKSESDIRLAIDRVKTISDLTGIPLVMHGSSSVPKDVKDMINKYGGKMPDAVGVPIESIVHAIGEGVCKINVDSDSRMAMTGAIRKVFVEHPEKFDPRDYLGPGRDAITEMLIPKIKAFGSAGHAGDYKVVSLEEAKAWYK
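40 nM FBPA preincubated 10 min at RT with compound (up to 57.5 uM final), then substrate plus GAPDH/TPI/NAD/arsenate coupling and diaphorase/resazurin added. Fluorescence read after 20 min at RT, 525/598 nm.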
Cycloheximide cs: counter-screen hit for Shiga toxin inhibitors, cycloheximide. max response, %. cell reporter, cycloheximide protein synthesis inhibition counterscreen. 12% of 300,000 active; in the data active = max response mostly above about 13%, no sharp cut-off; inactive = mostly below about 14%; also: read at 38.3 µM for the half of the compounds with a filed dose
Tb PYK inh: inhibitors of Trypanosoma brucei pyruvate kinase; TbPYK enzyme, Kinase-Glo Plus ATP luminescence, 45 min; Potency, µM (doses to about 76.8 µM), most hits filed as inhibitors; 0.12% of 410,000 active; AID 624173; also: nearly all actives have a fitted effect of over 50% in size
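ADP (130 uM final) triggers the TbPYK reaction after compound addition; incubation is 45 min at room temperature. Kinase-Glo Plus is then added and luminescence imaged. Normalized data are fitted to concentration-effect curves.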
LmPK inhibitor: blocks Leishmania mexicana pyruvate kinase activity; Q27686; purified LmPK, Kinase-Glo ATP luminescence, 1 h; Potency, µM (series often up to 57.5 µM), most hits filed as inhibitors; 0.37% of 290,000 active; AID 1721
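Purified LmPK (0.1 nM) converted ADP (0.1 mM) to ATP with PEP (0.5 mM) in imidazole buffer pH 7.2 with KCl and MgCl2, 1 h at room temperature. ATP was read by Kinase-Glo luminescence; data normalized to uninhibited and no-enzyme controls.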
Of the large screens only hits and unclear results are named; the others gave an inactive call. The sample as a whole holds a higher share of hits than the screen did. Unless noted, calls follow the shape of the dose curve; as a rule, active = well fitted curve in the direction sought with a large enough effect; inconclusive = small, poorly fitted or top-dose-only effect, or another doubt; inactive = no such curve, though single readings can be large; an effect the other way counts as inactive or inconclusive.

COC(=O)[C@H](C)[C@H](CC(C)C)NC(=O)[C@H](C)[C@H](CC(C)C)NC(=O)c1ccccn1	none (no result: RE007 growth inh, Tb PYK inh, LmPK inhibitor)
CCC1CCc2sc(C(=O)NCc3ccccn3)cc2C1 (centres undefined)	Shiga toxin inh 61, Cycloheximide cs 37 (no result: Giardia FBPA inh)
CCOC(=O)c1c(C)[nH]c(C)c1S(=O)(=O)NCC(=O)Nc1cccc(C#N)c1	none (no result: Shiga toxin inh, RE007 growth inh, Giardia FBPA inh, Cycloheximide cs, LmPK inhibitor)
CCOC(=O)c1ccc(NC(=O)N2CCCCC2)cc1	Shiga toxin inh 78, Cycloheximide cs 41
COc1ccc(/C=C(/NC(=O)c2cccc([N+](=O)[O-])c2)C(=O)O)cc1OC	none
CC(=O)c1sc(NC(=O)CCc2ccccc2)nc1C	none (no result: Shiga toxin inh, Giardia FBPA inh, Cycloheximide cs, LmPK inhibitor)
CC(c1ccco1)N(C(=O)COc1ccc(Cl)cc1)c1ccccn1 (centres undefined)	Shiga toxin inh 135, Cycloheximide cs 39
O=C(NCc1ccncc1)c1ccccc1Nc1ccc(SC(F)F)cc1	none
COc1ccc(Cn2c(CCC(=O)Nc3cccc(OC)c3)nc3cccnc32)cc1	none (no result: Shiga toxin inh, RE007 growth inh, Giardia FBPA inh, Cycloheximide cs, LmPK inhibitor)
COc1ccccc1CNC(=O)C1CCCN(S(=O)(=O)c2ccc3c(c2)oc(=O)n3C)C1 (centres undefined)	none (no result: Shiga toxin inh, RE007 growth inh, Giardia FBPA inh, Cycloheximide cs, LmPK inhibitor)
Fc1ccc(-c2nnn(Cc3ccccc3Cl)n2)cc1	Shiga toxin inh 99, Cycloheximide cs 36
COCCN(CCOC)c1nc(C)nc2c1nc(-c1ccccc1)n2CCN1CCCC1	none (no result: Shiga toxin inh, RE007 growth inh, Cycloheximide cs, Tb PYK inh, LmPK inhibitor)
CS(=O)(=O)c1ccc([C@H](O)[C@H](CF)NC(=O)C(Cl)Cl)cc1	none (no result: Shiga toxin inh, RE007 growth inh, Cycloheximide cs, LmPK inhibitor)
CN(C)S(=O)(=O)c1ccc(C(=O)Nc2ccc(CCC(=O)N3CCCC3)cc2)cc1	none
Cc1ccccc1CSc1nnc(-c2ccncc2)o1	Cycloheximide cs 13.1
Cc1cc(C(=O)N/N=C/c2c[nH]c3ccccc23)cs1	Shiga toxin inh 64, Cycloheximide cs 42
COC(=O)c1ccccc1NC(=O)COC(=O)c1ccccc1N=Nc1ccc(N(C)C)cc1	none
CC(=O)Nc1nc(-c2cccc3ccccc23)cs1	Cycloheximide cs 15
NC(=O)c1ccc(N=Cc2ccc([N+](=O)[O-])s2)cc1	RE007 growth inh 40µM, Giardia FBPA inh inconclusive
Cc1ccc(C(=O)NC(=S)Nc2ccc3[nH]c(=O)[nH]c3c2)c(C)c1	none
Cc1cc2ncc(C(=O)Nc3ccsc3C(=O)O)c(C)n2n1	Cycloheximide cs 18, Tb PYK inh inconclusive, LmPK inhibitor 25µM
CN(C)c1ccc(N=Nc2ccccc2C(=O)OCC(=O)N(C)c2ccccc2)cc1	Cycloheximide cs 34.0
Cc1cc(C)cc(C(=O)Nc2cccc(NC(=O)c3ccco3)c2)c1	Cycloheximide cs 21 (no result: Giardia FBPA inh)
COc1ccc(C(c2nnnn2Cc2ccccc2)N2CCN(C(=O)c3ccco3)CC2)cc1 (centres undefined)	Cycloheximide cs 28
O=C(CCCl)N1CCN(c2nc(-c3ccccc3)cs2)CC1	Shiga toxin inh 68.7, RE007 growth inh inconclusive, Cycloheximide cs 32.7
COCCOC1CCN(C(=O)c2cc(COc3ccc(-n4cncn4)cc3)on2)CC1	none (no result: Giardia FBPA inh)
C=CCOc1ccc(/C=C(\C#N)C(=O)Nc2ccccn2)cc1OC	none
COc1ccc2c(c1OC)C(=O)N(c1cccc(C(F)(F)F)c1)C2	Shiga toxin inh 103, Cycloheximide cs 20
CCN(CC)C(=O)c1ccc(COc2ccc(Cl)c(C)c2)o1	Cycloheximide cs 30 (no result: Shiga toxin inh)
O=C(/C=C/c1ccco1)Nc1ccccc1N1CCCC1	Cycloheximide cs 11.9
Cc1cccc(NC(=O)CCNC(=O)c2ccc(Br)cc2)c1	Shiga toxin inh 82.0, Cycloheximide cs 26.1
Nc1ccc(-c2nc3ccc(-c4nc5ccc(N)cc5[nH]4)cc3[nH]2)cc1	none (no result: RE007 growth inh, Tb PYK inh, LmPK inhibitor)
CCC(C(=O)OCc1cc(=O)n2nc(CCOC)sc2n1)c1ccccc1 (centres undefined)	none (no result: Shiga toxin inh, RE007 growth inh, Giardia FBPA inh, Cycloheximide cs, LmPK inhibitor)

High-throughput results: PubChem, National Center for Advancing Translational Sciences (NCATS)
